Source: PubChem BioAssay (EPA / NIEHS)
The source made the active and inactive calls. How the source made its calls: active means hit-call score of the fitted dose curve at least 0.9, where 1 is the maximum; inactive means score below 0.9.

experiment: ATG_Oct_MLP_CIS: Attagene CIS-FACTORIAL HepG2 Assay for human Octamer-Binding Transcription Factor (Oct) (AID 2282993); details: HepG2 Attagene cis-factorial Oct reporter, mRNA; actives raise or lower the signal
Procedure: ATG_CIS is a cell-based, multiplexed-readout assay that uses HepG2, a human liver cell line, with measurements taken at 24 hours after chemical dosing in a 24-well plate.ATG_Oct_MLP_CIS is one of 52 assay component(s) measured or calculated from the ATG_CIS assay. It is designed to make measurements of mRNA induction, a form of inducible reporter, as detected with fluorescence intensity signals by Reverse transcription polymerase chain reaction (RT-PCR) and Capillary electrophoresis technology.Data from the assay component ATG_Oct_MLP_CIS was analyzed into 1 assay endpoint. This assay endpoint, ATG_Oct_MLP_CIS, was analyzed with bidirectional fitting relative to DMSO as the negative control and baseline of activity. Using a type of inducible reporter, measures of mRNA for gain or loss-of-signal activity can be used to understand the reporter gene at the transcription factor-level as they relate to the gene POU2F1. Furthermore, this assay endpoint can be referred to as a primary readout, because this assay has produced multiple assay endpoints where this one serves a reporter gene function. To generalize the intended target to other relatable targets, this assay endpoint is annotated to the dna binding intended target family, where the subfamily is POU domain protein.
Human liver HepG2 cells are transiently transfected with multiple reporter transcription units (MRTUs) in 6-well plates using FuGene 6 reagent (Roche; 3 ml FuGene/1 mg DNA). The MRTU constructs are regulated by a cis-regulating element (promoter). […] A major difference between the CIS and TRANS system is that in CIS activities of endogenous TFs are measured, whereas the TRANS assay evaluates changes in activities of exogenous, chimeric NR-Gal4 proteins. […] At the end of 24 hour incubation, total RNA was isolated using TriZol reagent (Invitrogen). The isolated RNA is then reverse-transcribed using oligo(dT) primer and Mo-MLV reverse transcriptase (Invitrogen) with DNAse I (Ambion) treatment for 30 min. The one-tenth of the produced cDNA was amplified by PCR using Taq DNA polymerase (Invitrogen) and two reporter sequence-specific primers. The PCR products were fluorescently labeled by primer extension with 6-arboxyfluorescein (6-FAM) 5'-labeled reporter sequence-specific primer (2 min at 95 C, 20 s at 68 C and 10 min at 72 C) and these products were digested with 5U of HpaI (New England Biolabs) for 2h at 37 C. The fragments were purified using Qiaquick PCR columns (Qiagen), analyzed on an ABI 3130xL genetic analyzer (Applied Biosystems) with peak positions identified by using a set of X-rhodamine (ROX)-labeled MapMarker1000 molecular weight standards (BioVentures). The raw capillary electrophoresis data was processed using Attagraph software (Attagene).

outcome, inactive:
C1=CCCC1
CC(C)CCCC(C)CC=O (stereo not given)
CC(=O)OCC(=O)[C@@]12N=C(C)O[C@@H]1C[C@H]1[C@@H]3CCC4=CC(=O)C=C[C@]4(C)[C@H]3[C@@H](O)C[C@@]12C
CCCCCCCCCCCCCCCCCC#N
NC(=O)OCC(COC(N)=O)c1ccccc1
CCCCCCC1(C)CCC(=O)O1 (stereo not given)
CCCCCCCCCCCCCCCC[n+]1ccccc1
CC=CCO
CCOC(=O)CC
O=C1CCCN1CCO
C=CC(=O)OCCC(=O)O
C=C[Si](OC(C)=O)(OC(C)=O)OC(C)=O
CC(=O)c1ccc2c(c1)CCCC2
C#CC1(O)CC[C@H]2[C@@H]3CCC4=CCCC[C@@H]4[C@H]3CC[C@@]21C (stereo not given in full)
CNC(=S)N(C)C
O=C(O)c1cc(Cl)cc([N+](=O)[O-])c1Cl
O=C(Cl)c1cc(C(=O)Cl)cc(C(=O)Cl)c1
N=c1ccn2c(n1)O[C@H]1[C@H](O)[C@@H](CO)O[C@H]12
CCCCCCCC[N+](C)(CCCCCCCC)CCCCCCCC
CC(CC=O)c1ccccc1 (stereo not given)
O=C1CCCC1
Cc1ccc(N)c([N+](=O)[O-])c1
CCO[Si](C)(OCC)OCC
CC(=O)Nc1ccc2c(c1)Cc1cc(NC(C)=O)ccc1-2
CCCC(C)CCC(C)=O (stereo not given)
CN(C)CCCN(C)C
S=C(NC1CCCCC1)NC1CCCCC1
C=CC(C)(CCC=C(C)C)OC(=O)C(C)C (stereo not given)
COCC(C)N (stereo not given)
c1c[nH]cn1
CCCOC(=O)CCCCC(=O)OCCC
O=C(c1ccccc1)c1ccc(O)c(O)c1O
CCOC(=O)Cc1cccc2ccccc12
Cc1ccc(OC(=O)CC(C)C)cc1
CCCCCCCC(C)=O
CCOC(=O)[C@H](C)O

AC50, active:
C=CC(=O)OCCOC(=O)C=C 26.3 µM
CC(C)c1ccc2c(c1)CC[C@H]1[C@](C)(CN)CCC[C@]21C 5.89 µM
Nc1ncn([C@@H]2O[C@H](CO)[C@@H](O)[C@H]2O)c(=O)n1 8.32 µM
O=c1cc(-c2ccccc2)oc2ccccc12 52.4 µM
